From PubChem BioAssay
This is a sample that favours compounds with a hit; in the whole collection about 1.5% have one here.
MEX-5 binding – C. elegans MEX-5 TCR-2 RNA binding activity. Q9XUB2. MEX-5/FITC-TCR2 RNA binding, fluorescence polarization; hits give low values. activity score (negative = inhibition of binding), % at 10 µM. hit rate 0.38% among 300,000. AID 1832;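 active = inhibition past about -25% in most replicates, and total fluorescence under double the plate's negative control median, limit read from the data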;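 also: 0% = DMSO and -100% = 5 µM competing unlabeled TCR2 RNA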
Bcl-xL primary – blocks human Bcl-xL binding to Bim BH3 peptide | inhibition, % at 10.9 µM | hit rate 0.7% among 320,000 | GST-Bcl-xL / FITC-Bim BH3 peptide fluorescence polarization;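 active = inhibition above the mean of all tested compounds plus 3 SD, cutoff set per campaign, cut at about 30% in these data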;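 also: 0% = DMSO wells and 100% = unlabeled Bim-BH3 peptide competitor; inhibitors lower millipolarization by displacing the labeled peptide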
EBV gp42 block – blocks Epstein-Barr virus glycoprotein 42 binding; hit rate 0.42% among 220,000; Fluorescence polarization binding assay, mP read-out; inhibition, % (tested at 21.74 µM); AID 1085; in the data active = inhibition above about 50%
E coli Lon inh – inhibitors of E. coli Lon protease; P0A9M0; purified E. coli Lon protease, fluorescence polarization; inhibition, % at 7.94 µM; hit rate 0.42% among 360,000; in the data active = inhibition above about 13%, passing the limit was not always enough;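 also: 0% = enzyme with probe and DMSO and 100% = no enzyme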
GLD-1 RNA inh – GLD-1-TGE RNA interaction inhibition (C. elegans); purified GLD-1 + fluorescein TGE RNA, fluorescence polarization; hit rate 0.44% among 320,000; Q17339; inhibition, % at 5.96 µM;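 active = percent inhibition above a per-plate cutoff, the plate mean of test compounds plus 3 SD, cut at about 30% in these data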;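 also: 0% = DMSO wells with GLD-1 and probe and 100% = wells lacking GLD-1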
MCL1 BIM primary – disrupts human MCL1 binding to BIM-BH3 peptide | Q07820 | GST-MCL1 / FITC-Bim-BH3 fluorescence polarization | inhibition, % at 10.9 µM | hit rate 0.68% among 320,000 | AID 2057;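 active = inhibition above the mean inhibition of all tested compounds plus 3 SD, set per campaign, cut at about 40% in these data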;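 also: 0% = DMSO wells and 100% = unlabeled Bim-BH3 peptide control; higher means more loss of mP so more displacement of Bim peptide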
E coli Lon conf – confirmation of E. coli Lon protease inhibitors | shares compounds with E coli Lon inh | purified E. coli Lon, fluorescence polarization | inhibition, % at 7.94 µM | hit rate 31% among 1,400 | AID 602230; in the data active = inhibition above about 16%;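 also: 0% = enzyme with probe and DMSO and 100% = no enzyme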
* = called active by the depositor; ? = inconclusive; . = no result shown; + = active, no number.

SMILES	MEX-5 binding	Bcl-xL primary	EBV gp42 block	E coli Lon inh	GLD-1 RNA inh	MCL1 BIM primary	E coli Lon conf
Cc1ccc(-c2cc(C(=O)Nc3c(C)n(C)n(-c4ccccc4)c3=O)[nH]n2)c(O)c1	-1	3	0	15*	6	-6	0
OCCN1CCN(CC(O)COCCOc2ccc(Br)cc2)CC1 (centres undefined)	3	6	3	69*	2	5	-2
CCN(C(=O)COC(=O)C(c1ccccc1)c1ccccc1)c1c(N)n(Cc2ccccc2)c(=O)[nH]c1=O	.	.	.	25*	.	.	-2
CCOC(=O)C(c1nc2ccccc2[nH]1)n1c(-c2ccccn2)nc2ccccc21 (centres undefined)	.	.	.	1	.	.	.
CC(=O)Nc1cc(-c2cccnc2)cn2c(-c3cccc(C(F)(F)F)c3)cnc12	.	.	.	-11	.	.	.
CN1CCC(N2CCN(C3CN(C4CCCC4)S(=O)(=O)C3)CC2)CC1 (centres undefined)	.	.	.	-5	.	.	.
COC(=O)Cn1cnc2c(oc3ccccc32)c1=O	-1	11	.	22*	5	0	-2
CC(=O)c1ccc2c(c1)c(C#N)c1ccccc1[n+]2[O-]	?	.	.	96*	.	.	88*
Cc1nc2ccccc2c(=O)n1/N=C/c1ccccc1O	.	2	-4	3	-6	1	.
CC(=O)N1c2ccc(S(=O)(=O)N3CCC(C(=O)Nc4cccc(C(F)(F)F)c4)CC3)cc2CC1C (centres undefined)	2	4	.	28*	-3	-2	-59
CCN(C(=O)COC(=O)c1ccc(Cl)c(N)c1)C1CCS(=O)(=O)C1 (centres undefined)	-2	7	-10	-10	1	-9	.
COc1cccc(/C=C/C(=O)c2ccc3c(c2)OCCO3)c1OC	0	5	.	20*	0	2	9
CC(=O)c1cccc(Nc2c3c(nc4ccccc24)CCC3)c1	-1	3	.	-3	-9	-7	.
O=C(COC(=O)c1ccccc1C(=O)c1ccccc1)Nc1cccc([N+](=O)[O-])c1	0	3	11	-10	6	11	.
COc1cc(NC(=O)CSc2nc3c(c(=O)[nH]2)CCCC3)cc(OC)c1OC	1	3	-2	16*	-1	5	1
CC1CCCN(C(=O)C(=O)c2cn(CC(=O)N3CCCCCC3)c3ccccc23)C1 (centres undefined)	-10	8	.	21*	4	5	10
CCN(CC)S(=O)(=O)c1cc(NC(=O)CN2CCN(c3ccccn3)CC2)ccc1C	-1	-4	-10	-3	5	-3	.
CN(C(=S)NC(=O)c1ccccc1)c1c(N)n(Cc2ccccc2)c(=O)[nH]c1=O	-1	7	5	-7	-3	7	.
CC1CCCC(C)N1C(=O)COc1ccc(C(=O)Nc2ccccc2N2CCOCC2)cc1 (centres undefined)	2	7	-3	20*	4	3	12
CC1CCN(C(=O)C(C)NCc2ccc(F)cc2)CC1 (centres undefined)	-5	0	.	36*	11	26	3
CCCCN1C(=O)C(=O)N(CC(=O)N2CCc3ccccc32)C1=O	.	5	.	17*	2	0	-1
COc1ccc(S(=O)(=O)N2CCOCC2)cc1NC(=O)C1CCCCN1S(=O)(=O)c1ccccc1 (centres undefined)	.	.	.	-4	.	.	.
Cc1sc(NC(=O)c2ccco2)c(CN2CCC(C)CC2)c1C	-5	21	0	6	17	20	.
O=C(CN1C(=O)COc2ccc(S(=O)(=O)N3CCOCC3)cc21)Nc1cccc(Cl)c1	-2	4	.	19*	4	2	1
CCn1nnc(C(=O)O)c1C(=O)O	-1	5	-7	16*	4	0	-8
CC1CCCCC1NC(=O)COC(=O)CN1C(=O)c2ccccc2C1=O (centres undefined)	.	-4	.	-2	4	-2	.
Oc1ccc(-c2nc3ccccc3s2)c(O)c1	1	-3	-10	-5	6	6	.
C[C@H](CO)N1C[C@H](C)[C@@H](CN(C)C(=O)Nc2ccccc2)Oc2ccc(NC(=O)Cn3cnnn3)cc2C1=O	.	.	.	-9	4	.	.
c1csc(-c2nc(CN3CCSCC3)cs2)c1	1	6	-19	-7	-1	8	.
